HT1080-NT tox: kills 2HG-producing HT-1080-NT fibrosarcoma cells; HT-1080-NT fibrosarcoma viability, CellTiter-Glo ATP luminescence, 48 h; actives 1.6% (n = 360,000); AID 686970; Potency, µM (highest dose often 46.1 µM), for inactives: at the top dose activity, negative = less viability, most hits filed as cytotoxic;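 further: NT is the 2HG producing partner of a matched IDH1 knockdown line; 0% = DMSO-treated cells and -100% = media-only wells without cells; nearly all actives have a fitted effect of over 55% in size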
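Viability of the 2HG-overproducing fibrosarcoma line after 48 hours of compound exposure at 37 degrees C was determined by luminescence with CellTiter-Glo, and concentration-effect curves were then fitted and categorized.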
KB-V1 MDR tox: kills drug-selected multidrug resistant KB-V1 cells; AID 1347076; KB-V1 MDR cells viability, CellTiter-Glo, 72 h; Potency, µM (top dose mostly 46.1 µM), hits mostly cytotoxic; actives 3.4% (n = 400,000); further: on the % scale 0 is the no-effect control and ±100 the full control effect; nearly all actives have a fitted effect of over 60% in size
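KB-V1, DMEM (no phenol red) + 10% FBS; cpd pin-transferred, titration series; 72 h, 37 degrees C; CellTiter-Glo, luminescence. Data normalized, curve-fit.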
KB-3-1 cytotox: kills parental KB-3-1 adenocarcinoma cells. Potency, µM (doses to about 46.1 µM), hits mostly cytotoxic. KB-3-1 viability, CellTiter-Glo ATP luminescence, 72 h. actives 1.4% (n = 400,000); further: on the % scale 0 is the no-effect control and ±100 the full control effect; nearly all actives have a fitted effect of over 60% in size
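KB-3-1 cells, DMEM (no phenol red) + 10% FBS; compound by pin transfer, 72 h, 37 °C. Readout: CellTiter-Glo luminescence after 10 min. Data normalized, curve-fitted.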
SW480 rereplic: induces DNA re-replication in SW480 colon adenocarcinoma cells. SW480 DNA re-replication, Hoechst DNA content imaging, 48 h. Potency, µM (series often up to 46.1 µM), for the others: at the top dose re-replication activation, hits mostly activators. actives 1.8% (n = 340,000). AID 624297; further: % of control where 0% means no effect; nearly all actives have a fitted effect of over 55% in size
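Per well, 250 cells were exposed to pinned compound for 48 hr. Nuclear DNA was visualised with Hoechst (40 min, 37 C) and total object intensity recorded by fluorescence scanning.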
HT1080 IDH1KD tx: kills HT-1080 cells with IDH1 knockdown. HT-1080 IDH1 knockdown viability, ATP luminescence, 48 h. Potency, µM (titrated, usually from 46.1 µM), for the others: at the highest dose activity, negative = toxicity, usual class: cytotoxic. actives 2% (n = 360,000);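 further: 0% = DMSO wells and -100% = cell-free medium wells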
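Knockdown cells (IDH1KD HT-1080) received compounds 2 h after plating at 750 cells/well and were kept 48 h at 37 °C in 5% FBS RPMI. A CellTiter-Glo luminescence read gave % activity for curve fitting.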
MCF10A rereplic: DNA re-replication induction in MCF 10a cells | Potency, µM (titrated, usually from 46.1 µM), without a hit: at the highest dose activity, positive = re-replication, actives largely listed as activators | MCF 10A DNA re-replication, Hoechst nuclear intensity, 48 h | actives 2.9% (n = 350,000); further: % of control where 0% means no effect; nearly all actives have a fitted effect of over 50% in size
The depositor's hits bear a star; i = inactive; ? = inconclusive; nt = no result given; ! = a repeat was not active; [ ] = remark or other dose. Compounds with a hit are over-represented: about 8% of the library has one in this group of screens. The call rests on the fitted dose curve; in most records, active means well fitted curve in the direction sought with a large enough effect; inconclusive means small, poorly fitted or top-dose-only effect, or another doubt; inactive means no such curve, though single readings can be large; an effect the other way counts as inactive or inconclusive. Potency means the concentration at half of the fitted maximal effect.

SMILES	HT1080-NT tox	KB-V1 MDR tox	KB-3-1 cytotox	SW480 rereplic	HT1080 IDH1KD tx	MCF10A rereplic
CNc1c(NS(=O)(=O)c2ccc(F)c(Cl)c2)c(=O)oc2ccccc12	-17%	i	i	1%	?	3%
CC(C)(C)NC(=O)Nc1nnc(-c2ccncc2)s1	nt	i	?	nt	nt	nt
COc1cc(CNCc2cccc3ccccc23)cc(OC)c1	-11%	i	i	0%	-7%	9%
Cc1ccc(C2C=C(c3ccc(Cl)cc3)Nc3nc(NC(=O)c4ccco4)nn32)cc1 (stereo not given)	nt	?	i	nt	nt	nt
Cc1cccc(NC(=O)c2ccc(N(C)C3CCCCC3)c([N+](=O)[O-])c2)n1	-23%	2.6µM*	?	1%	?	18%
Cc1ccccc1NC(=S)NCc1ccc2c(c1)cc(C)n2C	15µM*	21µM*	?	16µM*	?	?
COc1ccc(-c2ncc3ccccn23)cc1	14%	i	i	-2%	12%	-2%
COc1ccc(CNC(=O)C2CCCN(S(=O)(=O)c3ccc4c(c3)CCCN4C(C)=O)C2)cc1 (stereo not given)	-8%	i	21µM*!	0%	-2%	1%
CC1CCN(c2oc(-c3ccc(OCc4ccccc4Cl)cc3)nc2C#N)CC1	nt	i	i	nt	nt	nt
COC(=O)c1cc2c(ccn2-c2ccc(F)cc2)n1CC(=O)OC(C)C	-2%	?	i	-8%	-22%	16µM*
CNc1sc(C(=O)c2cccs2)c(N)c1-c1nc2ccccc2s1	-3%	i	i	2%[9.22 µM]	?	?
CC1CC(C)C[N+](=C2C=C(N3CCCC3)CC(C)(C)C2)C1 (stereo not given)	9.2µM*	i	5.8µM*	?	?	26%
CCCCOC(=O)CSc1nnc(-c2cc(OC)c(OC)c(OC)c2)o1	11%	i	i	-14%	2%	23%
COC(=O)C1=CN(c2ccc(N3CCOCC3)cc2)C(N)=C(C#N)C1c1ccccc1 (stereo not given)	-14%	i	?	nt	-10%	nt
Cc1ccc(-n2ncc(C(=O)NCCCN3CCc4ccccc4C3)c2C2CCN(C(=O)OC(C)(C)C)CC2)cc1C	nt	i	i	nt	nt	nt
CCC(=O)Oc1c(C(=O)CC)cc2c(C)cc(=O)oc2c1C	-5%	16µM*	i	17%	-6%	22%
Brc1cccc(-c2nnn3c2nc(N2CCCCC2)c2ccccc23)c1	nt	i	i	nt	nt	nt
O=C(CSc1nc2ccccc2c(=O)n1Cc1ccco1)N1CCCCCC1	-21%	18µM*	?	18%	?	?
O=C(Nc1ccc2c(c1)OCCO2)C(c1ccnc2ccccc12)N1CCN(C/C=C/c2ccccc2)CC1 (stereo not given)	?	?	?	nt	15µM*	nt
Cc1cc(C(=O)COc2cccnc2[N+](=O)[O-])c(C)n1-c1ccccc1F	-2%	i	i	-15%	-20%	4%
Cc1ccc(Nc2c(-c3ccc(N4CCOCC4)cc3)nc3cnccn23)cc1	-24%	i	i	?	-28%	18µM*
Cc1ccc(Cl)cc1NC(=O)Nc1nnc(N(C)Cc2ccccc2)s1	nt	i	i	nt	nt	nt
CCc1ccccc1SCc1noc(C(=O)NCC2CCCO2)c1C(=O)O (stereo not given)	29%	i	i	-2%	-1%	-26%
Cc1ccccc1OCCCSc1nc2ccccc2[nH]1	-19%	12µM*	?	4%	-24%	?
COc1ccc(CNC(=O)c2ccc3c(c2)N=C(C)c2c(C)ccc(C)c2S3)cc1	nt	1.8µM*	4.6µM*	nt	nt	nt
SMILES	HT1080-NT tox	KB-V1 MDR tox	KB-3-1 cytotox	SW480 rereplic	HT1080 IDH1KD tx	MCF10A rereplic
Cc1cccc(NC(=O)CN2C(=O)N/C(=C/c3ccc(-c4cccc(C(=O)O)c4C)o3)C2=O)c1	5%	i	i	-5%	-1%	5%
Cc1ccc2nc(NC(=O)CSc3nccn3Cc3ccccc3)sc2c1	nt	i	i	nt	nt	nt
CCOC(=O)c1cc(OC(=O)c2ccc(OC)c(OC)c2)n(-c2ccccc2)n1	nt	i	i	nt	nt	nt
CCC(C)Sc1cccc(-c2nc3ccc(Cl)cn3c2NCc2ccccc2)c1 (stereo not given)	?	?	i	27%	?	?
O=C(C1CCCN(c2ncnc3c2nc2n3CCCCC2)C1)N1CCN(c2ccc(F)cc2)CC1 (stereo not given)	-21%	?	?	9%	-11%	21%
CCNc1nc(NC(C)C)nc(Nn2cnnc2)n1	8%	i	i	-5%	7%	1%
Cc1ccc2oc(C(=O)NCC(c3ccc(Cl)cc3)N3CCOCC3)c(C)c2c1 (stereo not given)	nt	i	i	nt	nt	nt
CC(O)CC(C(=O)NNc1ccccc1)C(=O)NNc1ccccc1 (stereo not given)	1.3µM*	i	?	0%	2.3µM*	?
CC1C=CC=CC=CC=CC=CC=CC=CC(OC2OC(C)C(O)C(N)C2O)CC2OC(O)(CC(O)CC(O)C(O)CCC(O)CC(O)CC(=O)OC(C)C(C)C1O)CC(O)C2C(=O)O (stereo not given)	4.6µM*	?	4.1µM*	6.5µM*	9.2µM*	3.3µM*
COc1ccc(-c2cn3nc(N4CCC(C(=O)Nc5ccc(C)cc5)CC4)sc3n2)cc1	nt	i	i	nt	nt	nt
CCN(CC)CCNc1cccc2sc3ccccc3c(=O)c12	-3%	?	i	nt	-14%	nt
CCO[C@@H]1OC(C(=O)NCc2nc3ccccc3[nH]2)=C[C@H](C(C)(C)C)[C@H]1CCCO	3.3µM*	i	1.3µM*	?	3.3µM*	4.1µM*
CC(=O)Nc1cccc(NC(=O)C2CCCN2C(=O)Nc2cccc(C)c2)c1 (stereo not given)	0%	i	i	-15%	8%	9.2µM*
CCc1ccc2[nH]c(=O)c(CN(CCN(CC)CC)C(=O)Nc3ccccc3OC)cc2c1	16µM*	i	?	1%	?	3%
CCOC(=O)Cc1nnc(NC(=O)CSc2nncn2C)s1	1%	i	i	?	0%	6.5µM*
CCn1nc(NC(=O)c2cccs2)c2cc3ccccc3nc21	-1%	i	?	15µM*	5%	18µM*
COCCNC(=O)CSCc1nc(-c2ccc(SC)cc2)oc1C	4%	9.2µM*	?	1%	3%	0%
CCc1ccn2cc(-c3ccc4c(c3)OCO4)nc2c1	12µM*	?	?	-2%	13µM*	5%
COc1ccc(-c2cc(=O)c3ccccc3s2)cc1	-7%	15µM*	i	-23%	-5%	-13%
C=C1C(=O)C=C[C@]2(C)C[C@@H]3OC(=O)[C@](C)(O)[C@H]3C[C@@H]12	?	?	?	?	?	6.5µM*
O=C(Cn1ncn2c(cc3sccc32)c1=O)NCCc1ccccc1	nt	i	?	nt	nt	nt
COC(=O)/C(=N/Nc1ccccc1)N1CCCc2ccccc21	-1%	21µM*	?	15%	-14%	16%
COc1ccc(CNC(=O)CCC2N=C3c4ccccc4N=C(SCc4ccc(F)cc4)N3C2=O)cc1 (stereo not given)	nt	i	i	nt	nt	nt

Bioassay records: PubChem BioAssay, National Center for Advancing Translational Sciences (NCATS)
